Experimental data taken from PubChem BioAssay (Tox21).
Inconclusive results are not listed. The source made the active and inactive calls. Unless noted, the call rests on the fitted dose curve; in most records, active means well fitted curve in the direction sought with a large enough effect in the repeat runs; inconclusive means weak or mixed curves; inactive means no such curve, though single readings can be large; an effect the other way counts as inactive or inconclusive.

Tests used:
[1] = qHTS assay to identify small molecule agonists of the RXR signaling pathway - cell viability counter screen (AID 1159529);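 further: HEK 293T cells carrying an RXR-alpha UAS beta-lactamase reporter; series mostly up to about 77 µM; nearly all actives have a fitted effect of over 50% in size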
Method in brief: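 RXR-alpha-UAS-bla HEK 293T cells in medium with 2% charcoal-stripped FBS were preincubated 5 hr, then exposed to compounds for 16 hr at 37 C. Viability was read as CellTiter-Glo luminescence after 30 min at room temperature.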

[2] = qHTS assay to identify small molecule antagonists of the retinoic acid receptor (RAR) signaling pathway (AID 1159552; further: nearly all actives have a fitted effect of over 50% in size)
Method in brief: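 RARE-luc C3RL4 cells; cpds + 1 uM (final) retinol, 6 hr, 37 C/5% CO2; luciferase reagent, 30 min RT, luminescence readout. Inhibitors of retinol-driven signal scored.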

[3] = qHTS assay to identify small molecule agonists of the retinoic acid receptor (RAR) signaling pathway (AID 1159553)
Method in brief: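 In this cell-based screen, 1,000 C3RL4 cells per well were cultured overnight, dosed with test chemicals in DMSO for 6 hr, and assessed for RARE luciferase luminescence.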

[4] = qHTS assay to identify small molecule antagonists of the estrogen related receptor (ERR) signaling pathway from Tox21 library - cell viability counter screen (AID 1224834); further: nearly all actives have a fitted effect of over 30% in size
Method in brief: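 Counter screen run in ERR cells (2,000 cells/well): cells pre-incubated 6 h, then treated with compounds for 17.5 h at 37 C. Fluorescence was read 30 min after CellTiter-Fluor addition.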

[5] = molecular target: Luciferin 4-monooxygenase (Photinus pyralis) (UniProt P08659); test: qHTS assay to identify small molecule inhibitors of firefly luciferase (AID 1224835); further: series mostly up to about 120 µM; nearly all actives have a fitted effect of over 25% in size
Method in brief: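 Quantitative HTS format; KM concentrations of both substrates. Purified P. pyralis FLuc activity quantified from luminescence images.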

[6] = qHTS assay to identify small molecule agonists of the constitutive androstane receptor (CAR) signaling pathway - cell viability counter screen (AID 1224836); further: series mostly up to about 92 µM; nearly all actives have a fitted effect of over 45% in size
Method in brief: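 HepG2 cells stably carrying hCAR and a CYP2B6-2.2kb reporter were plated 4 h, then given compounds at 15 concentrations plus PK11195 (final 0.75 uM). After 23 h at 37 C, viability was read by CellTiter-Fluor fluorescence.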

[7] = qHTS assay to identify small molecule antagonists of the constitutive androstane receptor (CAR) signaling pathway - cell viability counter screen (AID 1224837); further: series mostly up to about 92 µM; nearly all actives have a fitted effect of over 45% in size
Method in brief: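 CITCO at 50 nM final was added alongside compounds (15 concentrations) to double-stable hCAR/CYP2B6-2.2kb HepG2 cells. Following 23 hr at 37 C, cell viability was quantified by CellTiter-Fluor fluorescence intensity.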

[8] = molecular target: Nuclear receptor subfamily 1 group I member 3 (Homo sapiens) (UniProt Q14994); test: qHTS assay to identify small molecule antagonists of the constitutive androstane receptor (CAR) signaling pathway (AID 1224838); further: nearly all actives have a fitted effect of over 40% in size
Method in brief: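 Inhibition of CITCO-driven (50 nM final) CYP2B6 reporter expression is measured in HepG2 cells stably carrying hCAR. Fifteen compound concentrations are applied for 24 h at 37 C, followed by luciferase luminescence.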

[9] = molecular target: Nuclear receptor subfamily 1 group I member 3 (Homo sapiens) (UniProt Q14994); test: qHTS assay to identify small molecule agonists of the constitutive androstane receptor (CAR) signaling pathway (AID 1224839); further: series mostly up to about 92 µM; nearly all actives have a fitted effect of over 15% in size
Method in brief: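 HepG2 cells stably expressing hCAR and a CYP2B6-2.2kb luciferase reporter were treated with compounds at 15 concentrations plus 0.75 uM PK11195 (final) for 24 h at 37 C; luminescence was read after ONE-Glo addition.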

[10] = qHTS assay to identify small molecule antagonists of the estrogen related receptor signaling pathway with the pleiotropic PPARgamma coactivator (PGC) from Tox21 10K library - cell viability counter screen (AID 1224840; active means well fitted cell-killing curve with a large enough effect in the repeat runs, not every such curve was filed as active; further: nearly all actives have a fitted effect of over 40% in size)
Method in brief: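 Readout: fluorescence intensity from CellTiter-Fluor after 30 min at 37 C/5% CO2. Preceded by 17.5 h treatment of PGC/ERR cells with DMSO-dissolved compounds, added 6 h post-seeding.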

[11] = molecular target: Thyrotropin receptor (Homo sapiens) (UniProt P16473); test: qHTS assay to identify small molecule agonists of the thyroid stimulating hormone receptor (TSHR) signaling pathway (AID 1224843; calls by dose curve; further: nearly all actives have a fitted effect of over 45% in size)
Method in brief: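 Compounds are titrated over 15 concentrations, in triplicate, onto TSHR-HEK293 cells seeded at 800/well. Plates sit 30 min at room temperature before cAMP-d2 and anti-cAMP cryptate are added; signal is read after a further hour.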

[12] = qHTS assay to identify small molecule agonists of the hypoxia (HIF-1) signaling pathway - cell viability counter screen (AID 1224844; calls by dose curve; further: nearly all actives have a fitted effect of over 50% in size)
Method in brief: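 In this counter screen, HRE-bla ME-180 cell viability after 17 hrs of compound exposure at 37C was read by CellTiter-Glo luminescence, multiplexed with the beta-lactamase reporter measurement.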

[13] = qHTS assay to identify small molecule agonists of H2AX (AID 1224845; active means well fitted activation curve with a large enough effect in the signal ratio in the repeat runs, not every such curve was filed as active; the % refers to the signal ratio)
Method in brief: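 Wild-type CHO-K1 cells plated overnight, then exposed 3 hr at 37C to compounds at 15 concentrations (0.76% DMSO). Lysed, then HTRF anti-pH2AX(S139)-cryptate/anti-H2AX-d2 detection after 24 hr at room temperature; emissions 665 and 620 nm.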

[14] = qHTS assay to identify small molecule agonists of the hypoxia (HIF-1) signaling pathway (AID 1224846; active means well fitted activation curve with a large enough effect in the signal ratio in the repeat runs, not every such curve was filed as active; the % refers to the signal ratio)
Method in brief: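 ME-180 HRE-bla reporter cells; compounds in DMSO, 17 h at 37C; read-out beta-lactamase via CCF4-AM FRET.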

[15] = qHTS assay to identify small molecule agonists of H2AX - cell viability counter screen (AID 1224847; calls by dose curve; further: top concentration of the series differs between compounds; nearly all actives have a fitted effect of over 30% in size)
Method in brief: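 Wild-type CHO-K1 cells (10% FBS medium) were plated overnight at 37C, exposed to compounds at 15 concentrations for 3 hr at 37C (0.76% DMSO final), and viability was read as CellTiter-Glo luminescence after 30 min at room temperature.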

[16] = qHTS assay to identify small molecule antagonists of the retinoid acid receptor (RAR) signaling pathway - cell viability counter screen (AID 1159551); further: nearly all actives have a fitted effect of over 35% in size
Method in brief: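 In this counter screen, the RARE-luciferase line C3RL4 was exposed for 6 h at 37 C and 5% CO2 to compounds with retinol at 1 uM final. Cellular ATP, read by luminescence, served as the viability measure.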

[17] = qHTS assay to identify small molecule antagonists of the estrogen related receptor signaling pathway with the pleiotropic PPARgamma coactivator (PGC) from Tox21 10K library (AID 1224841; call rule not given here; further: series mostly up to about 92 µM; actives are mostly falling curves and most rising ones were filed inactive; nearly all actives have a fitted effect of over 50% in size)
Method in brief: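 One-Glo luminescence, measured after half an hour at room temperature, quantified reporter output of PGC/ERR cells. These had been plated at 2,000 per well, incubated 6 h, dosed with compounds in DMSO, then kept 18 h at 37 C.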

[18] = qHTS assay to identify small molecule agonists of the estrogen related receptor signaling pathway with the pleiotropic PPARgamma coactivator (PGC) from Tox21 10K library (AID 1224842); further: nearly all actives have a fitted effect of over 15% in size
Method in brief: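 PGC/ERR reporter cells (NTP line) were seeded 2,000 per well, rested 6 h at 37 C/5% CO2, then pin-dosed with compounds in DMSO for 18 h at 37 C; luciferase read by One-Glo luminescence after 30 min at room temperature.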

[19] = qHTS assay to identify small molecule antagonists of the estrogen related receptor (ERR) signaling pathway from Tox21 library (AID 1224848); further: nearly all actives have a fitted effect of over 50% in size
Method in brief: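 First, 2,000 ERR cells per well were plated and held 6 h at 37 C/5% CO2. Next, compounds in DMSO were pinned in and left 18 h at 37 C. Finally, ONE-Glo was added and luminescence read after 30 min at room temperature.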
On the % scale 0 is the no-effect control and ±100 the full control effect.

Luciferin 4-monooxygenase (Photinus pyralis), sequence (P08659 whole entry, looked up): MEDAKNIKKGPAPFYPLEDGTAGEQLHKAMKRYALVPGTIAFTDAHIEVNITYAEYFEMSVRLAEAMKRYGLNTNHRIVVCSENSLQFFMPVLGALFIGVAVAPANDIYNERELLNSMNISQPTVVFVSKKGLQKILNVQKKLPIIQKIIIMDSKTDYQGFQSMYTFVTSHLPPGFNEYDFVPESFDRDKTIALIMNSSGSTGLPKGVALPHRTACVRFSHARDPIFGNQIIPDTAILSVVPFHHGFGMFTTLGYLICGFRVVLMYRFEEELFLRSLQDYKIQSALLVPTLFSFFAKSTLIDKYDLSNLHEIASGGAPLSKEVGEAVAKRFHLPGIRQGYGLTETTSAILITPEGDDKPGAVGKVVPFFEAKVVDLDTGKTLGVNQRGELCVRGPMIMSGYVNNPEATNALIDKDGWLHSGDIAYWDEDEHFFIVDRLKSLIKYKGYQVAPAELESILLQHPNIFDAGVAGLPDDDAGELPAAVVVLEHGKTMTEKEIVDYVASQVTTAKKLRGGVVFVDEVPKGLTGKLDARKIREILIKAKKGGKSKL
Nuclear receptor subfamily 1 group I member 3 (Homo sapiens), sequence (Q14994 whole entry, looked up): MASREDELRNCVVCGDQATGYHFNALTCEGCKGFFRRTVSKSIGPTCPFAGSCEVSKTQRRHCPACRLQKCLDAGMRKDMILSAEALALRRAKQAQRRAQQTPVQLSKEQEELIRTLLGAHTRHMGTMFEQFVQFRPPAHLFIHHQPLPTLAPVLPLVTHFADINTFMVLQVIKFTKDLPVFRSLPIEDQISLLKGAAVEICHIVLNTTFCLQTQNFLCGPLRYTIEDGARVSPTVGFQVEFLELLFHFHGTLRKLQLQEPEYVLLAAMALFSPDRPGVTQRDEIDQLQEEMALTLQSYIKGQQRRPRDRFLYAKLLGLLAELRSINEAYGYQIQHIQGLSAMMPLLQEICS
Thyrotropin receptor (Homo sapiens), sequence (P16473 whole entry, looked up): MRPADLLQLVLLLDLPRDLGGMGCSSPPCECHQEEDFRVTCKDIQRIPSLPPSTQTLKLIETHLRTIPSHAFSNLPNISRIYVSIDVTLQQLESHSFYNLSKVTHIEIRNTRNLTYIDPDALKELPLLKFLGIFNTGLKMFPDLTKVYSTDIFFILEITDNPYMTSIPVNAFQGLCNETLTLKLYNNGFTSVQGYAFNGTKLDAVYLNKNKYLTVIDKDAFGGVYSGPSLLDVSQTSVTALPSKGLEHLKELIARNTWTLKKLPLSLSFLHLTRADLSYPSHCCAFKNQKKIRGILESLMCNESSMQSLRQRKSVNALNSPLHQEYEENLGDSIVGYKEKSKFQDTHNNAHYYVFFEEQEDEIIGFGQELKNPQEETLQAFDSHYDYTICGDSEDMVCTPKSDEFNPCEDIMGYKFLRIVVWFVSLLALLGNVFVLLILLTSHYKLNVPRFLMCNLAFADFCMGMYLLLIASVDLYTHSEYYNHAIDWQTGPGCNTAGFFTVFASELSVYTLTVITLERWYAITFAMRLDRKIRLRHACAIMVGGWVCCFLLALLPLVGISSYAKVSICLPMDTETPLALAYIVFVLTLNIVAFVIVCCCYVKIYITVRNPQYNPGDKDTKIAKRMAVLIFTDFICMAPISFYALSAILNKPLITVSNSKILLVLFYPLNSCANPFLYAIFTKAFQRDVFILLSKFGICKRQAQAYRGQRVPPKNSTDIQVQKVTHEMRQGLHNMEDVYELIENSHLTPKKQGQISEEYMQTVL

CC(O)COC(C)(C)C (configuration not stated)
inactive: outcome [1] | outcome [2] | Potency [3] | outcome [4] | Potency [5] | outcome [6] | outcome [7] | Potency [8] | Potency [9] | outcome [10] | outcome [11] | outcome [12] | outcome [13] | outcome [14] | outcome [15]

CC1=C(C(=O)O)N2C(=O)[C@@H](NC(=O)[C@H](N)c3ccccc3)[C@H]2SC1
inactive: outcome [1] | outcome [16] | outcome [2] | Potency [3] | outcome [4] | Potency [5] | outcome [6] | outcome [7] | Potency [8] | Potency [9] | outcome [17] | outcome [18] | outcome [12] | outcome [13] | outcome [15] | Potency [19]

CCCC(=O)OC/C=C(\C)CCC=C(C)C
inactive: outcome [1] | outcome [16] | outcome [2] | Potency [3] | outcome [4] | Potency [5] | outcome [6] | outcome [7] | Potency [8] | Potency [9] | outcome [10] | outcome [11] | outcome [12] | outcome [13] | outcome [14] | outcome [15]

C=Cc1ccc(C(C)(C)C)cc1
inactive: outcome [1] | outcome [16] | outcome [2] | Potency [3] | outcome [4] | Potency [5] | outcome [6] | outcome [7] | Potency [8] | Potency [9] | outcome [10] | outcome [11] | outcome [12] | outcome [13] | outcome [14] | outcome [15]

CCCCCCCCCCCCCCCCCC#N
inactive: outcome [1] | outcome [16] | outcome [2] | Potency [3] | outcome [4] | Potency [5] | outcome [6] | outcome [7] | Potency [8] | Potency [9] | outcome [10] | outcome [13] | outcome [14] | outcome [15]

[O-][n+]1cccc(/C(Cl)=N/OC[C@@H](O)CN2CCCCC2)c1
inactive: outcome [1] | outcome [16] | Potency [3] | outcome [4] | Potency [5] | outcome [6] | outcome [7] | Potency [8] | Potency [9] | outcome [12] | outcome [13] | outcome [14] | outcome [15]

CC1(C)CC(OC(=O)CCCCCCCCC(=O)OC2CC(C)(C)NC(C)(C)C2)CC(C)(C)N1
inactive: activity change, negative = cytotoxicity [1] -17.6% [at 15.8 µM] | activity change, negative = cytotoxicity [16] -0.597% [at 19 µM] | Potency [3] | viability change, negative = cytotoxic [4] -0.749% [at 19 µM] | activity change, negative = inhibition [5] 0.839% [at 23.6 µM] | viability change, negative = cytotoxic [6] -0.169% [at 19 µM] | activity change, negative = cytotoxicity [7] -3.96% [at 19 µM] | activity, negative = inhibition [8] 7.36% [at 19 µM] | activation [9] -1.81% [at 19 µM] | viability change, negative = cytotoxic [10] -0.192% [at 19 µM] | activation [11] -8.72% [at 19 µM] | activation (H2AX phosphorylation) [13] 0.0652% [at 31.6 µM] | activation [14] -0.0727% [at 15.8 µM] | activity change, negative = cytotoxicity [15] -4.19% [at 31.6 µM]

CCC[C@@H]1C[C@@H](C(=O)N[C@@H]([C@H]2O[C@H](SC)[C@H](O)[C@@H](O)[C@H]2O)[C@@H](C)O)N(C)C1
inactive: outcome [1] | outcome [16] | outcome [2] | Potency [3] | outcome [4] | Potency [5] | outcome [6] | outcome [7] | Potency [8] | Potency [9] | outcome [10] | outcome [11] | outcome [12] | outcome [13] | outcome [15]

CCC(C)OC(C)CC (configuration not stated)
inactive: outcome [1] | outcome [16] | Potency [3] | outcome [4] | Potency [5] | outcome [6] | outcome [7] | Potency [8] | Potency [9] | outcome [10] | outcome [12] | outcome [13] | outcome [14]
